# Data reported in PMC7862700, “An all-to-all approach to the identification of sequence-specific readers for epigenetic DNA modifications on cytosine”.
# Assays:
# Assay in all cases: DAPPL (digital affinity profiling via proximity ligation, sequencing); 10 mM Tris-HCl pH 7.5, 50 mM NaCl, 1 mM DTT, 4% glycerol, room temperature, 30 min; GST-TFs on glutathione beads, 16-mer random dsDNA library, 0.1% formaldehyde crosslink after washing; high values mean tight binding
# FLI1 = target: T1, FLI1 (Homo sapiens, UniProt Q01543 1-452); settings: protein: recombinant; tags: N-terminal GST; dsDNA, one strand shown
# T1 sequence: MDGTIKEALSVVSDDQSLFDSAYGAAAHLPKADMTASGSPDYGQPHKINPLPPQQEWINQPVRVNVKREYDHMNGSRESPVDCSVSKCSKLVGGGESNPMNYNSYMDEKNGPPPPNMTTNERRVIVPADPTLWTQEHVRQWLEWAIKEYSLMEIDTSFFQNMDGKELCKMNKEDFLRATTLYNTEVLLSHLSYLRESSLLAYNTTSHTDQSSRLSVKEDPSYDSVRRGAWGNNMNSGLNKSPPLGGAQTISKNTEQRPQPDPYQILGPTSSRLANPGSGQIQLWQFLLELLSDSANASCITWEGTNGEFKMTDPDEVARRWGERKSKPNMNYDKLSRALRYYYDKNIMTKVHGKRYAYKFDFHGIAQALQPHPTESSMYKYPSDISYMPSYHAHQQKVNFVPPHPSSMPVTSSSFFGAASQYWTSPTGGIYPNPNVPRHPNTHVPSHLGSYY
# Method in brief: (§1)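 Binding signal is defined as a hexamer's read frequency for one factor over its frequency for the tag-only sample. To obtain reads, GST-fused human transcription factors were expressed in yeast, captured on glutathione beads, barcoded with DNA and pooled with that sample. Pools met 200 nmole of a 16-mer random double-stranded DNA library in Tris/NaCl/DTT/glycerol buffer for 30 min at room temperature before washing, 0.1% formaldehyde crosslinking, proximity ligation (BsaI/T4 ligase, 1 h, 37 °C), PCR and Illumina NextSeq500 sequencing.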
# ELK1 = target: T2, ELK1 (Homo sapiens, UniProt P19419 1-428); settings: protein: recombinant; tags: N-terminal GST; dsDNA, one strand shown
# T2 sequence: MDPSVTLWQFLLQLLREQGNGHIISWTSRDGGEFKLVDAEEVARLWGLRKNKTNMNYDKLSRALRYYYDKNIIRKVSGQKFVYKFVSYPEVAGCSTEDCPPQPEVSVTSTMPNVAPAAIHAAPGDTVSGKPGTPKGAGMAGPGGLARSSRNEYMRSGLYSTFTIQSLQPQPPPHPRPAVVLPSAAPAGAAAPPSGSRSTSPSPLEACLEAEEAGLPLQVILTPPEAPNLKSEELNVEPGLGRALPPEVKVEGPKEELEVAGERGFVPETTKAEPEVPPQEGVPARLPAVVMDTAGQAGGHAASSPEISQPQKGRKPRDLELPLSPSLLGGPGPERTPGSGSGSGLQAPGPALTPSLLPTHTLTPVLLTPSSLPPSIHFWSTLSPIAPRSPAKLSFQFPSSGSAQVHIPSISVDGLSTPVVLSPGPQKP
# Method in brief: as §1
# GABPA = target: T3, GABPA (Homo sapiens, UniProt Q06546 1-454); settings: protein: recombinant; tags: N-terminal GST; dsDNA, one strand shown
# T3 sequence: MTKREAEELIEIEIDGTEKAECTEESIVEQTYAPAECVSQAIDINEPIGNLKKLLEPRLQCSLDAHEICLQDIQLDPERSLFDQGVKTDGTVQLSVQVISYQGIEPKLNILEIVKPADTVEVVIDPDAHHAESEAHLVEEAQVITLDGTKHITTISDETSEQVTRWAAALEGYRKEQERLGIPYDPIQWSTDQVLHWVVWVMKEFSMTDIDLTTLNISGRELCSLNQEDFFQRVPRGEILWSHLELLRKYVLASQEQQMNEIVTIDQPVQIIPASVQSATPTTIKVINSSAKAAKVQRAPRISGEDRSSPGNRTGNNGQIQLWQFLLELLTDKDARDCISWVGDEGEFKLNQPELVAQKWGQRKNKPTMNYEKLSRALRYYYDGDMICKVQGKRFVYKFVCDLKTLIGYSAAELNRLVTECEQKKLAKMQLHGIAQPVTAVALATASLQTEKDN
# Method in brief: as §1
# ERG = target: T4, ERG (Homo sapiens, UniProt P11308 1-479); settings: protein: recombinant; tags: N-terminal GST; dsDNA, one strand shown
# T4 sequence: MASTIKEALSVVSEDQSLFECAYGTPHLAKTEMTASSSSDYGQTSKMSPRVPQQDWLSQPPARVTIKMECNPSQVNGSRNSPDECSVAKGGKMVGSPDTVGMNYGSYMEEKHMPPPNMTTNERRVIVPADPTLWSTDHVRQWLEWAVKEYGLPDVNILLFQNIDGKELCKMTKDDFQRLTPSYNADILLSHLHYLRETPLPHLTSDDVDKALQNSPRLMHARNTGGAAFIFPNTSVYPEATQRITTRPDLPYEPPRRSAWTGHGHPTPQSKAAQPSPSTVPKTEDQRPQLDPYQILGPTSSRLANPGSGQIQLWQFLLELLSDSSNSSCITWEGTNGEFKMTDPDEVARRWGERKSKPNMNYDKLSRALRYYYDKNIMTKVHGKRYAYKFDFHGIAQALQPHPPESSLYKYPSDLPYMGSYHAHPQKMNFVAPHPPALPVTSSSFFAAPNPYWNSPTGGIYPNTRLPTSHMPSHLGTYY
# Method in brief: as §1
# ELF1 = ELF1 (Homo sapiens, UniProt P32519 1-619); settings: protein: recombinant; tags: N-terminal GST; dsDNA, one strand shown
# Method in brief: as §1
# EHF = target: T5, EHF (Homo sapiens, UniProt Q9NZC4 1-300); settings: protein: recombinant; tags: N-terminal GST; dsDNA, one strand shown
# T5 sequence: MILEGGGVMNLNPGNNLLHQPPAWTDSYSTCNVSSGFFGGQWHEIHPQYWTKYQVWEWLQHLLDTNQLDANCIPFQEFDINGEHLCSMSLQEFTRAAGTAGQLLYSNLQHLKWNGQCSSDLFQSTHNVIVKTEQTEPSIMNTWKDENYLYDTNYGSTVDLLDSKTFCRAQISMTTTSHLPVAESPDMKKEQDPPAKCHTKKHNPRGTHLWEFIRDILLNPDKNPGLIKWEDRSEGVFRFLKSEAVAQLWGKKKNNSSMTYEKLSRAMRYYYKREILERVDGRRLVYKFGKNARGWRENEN
# Method in brief: as §1
# SPI1 = SPI1 (Homo sapiens, UniProt P17947 1-270); settings: protein: recombinant; tags: N-terminal GST; dsDNA, one strand shown
# Method in brief: as §1
# SPIB = SPIB (Homo sapiens, UniProt Q01892 1-262); settings: protein: recombinant; tags: N-terminal GST; dsDNA, one strand shown
# Method in brief: as §1
# ELK3 = target: T6, ELK3 (Homo sapiens, UniProt P41970 1-407); settings: protein: recombinant; tags: N-terminal GST; dsDNA, one strand shown
# T6 sequence: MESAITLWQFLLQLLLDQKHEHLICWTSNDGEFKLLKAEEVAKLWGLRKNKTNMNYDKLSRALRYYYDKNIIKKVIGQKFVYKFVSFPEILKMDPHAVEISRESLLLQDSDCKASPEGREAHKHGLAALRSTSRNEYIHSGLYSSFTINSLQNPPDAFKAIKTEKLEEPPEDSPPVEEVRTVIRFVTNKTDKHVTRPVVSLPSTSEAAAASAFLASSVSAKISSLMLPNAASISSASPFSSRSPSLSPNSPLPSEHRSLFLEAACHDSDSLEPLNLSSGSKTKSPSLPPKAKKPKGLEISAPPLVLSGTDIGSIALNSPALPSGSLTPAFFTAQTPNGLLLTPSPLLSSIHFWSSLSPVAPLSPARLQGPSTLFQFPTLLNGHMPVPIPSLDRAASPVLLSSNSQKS
# Method in brief: as §1
# FEV = target: T7, FEV (Homo sapiens, UniProt Q99581 1-238); settings: protein: recombinant; tags: N-terminal GST; dsDNA, one strand shown
# T7 sequence: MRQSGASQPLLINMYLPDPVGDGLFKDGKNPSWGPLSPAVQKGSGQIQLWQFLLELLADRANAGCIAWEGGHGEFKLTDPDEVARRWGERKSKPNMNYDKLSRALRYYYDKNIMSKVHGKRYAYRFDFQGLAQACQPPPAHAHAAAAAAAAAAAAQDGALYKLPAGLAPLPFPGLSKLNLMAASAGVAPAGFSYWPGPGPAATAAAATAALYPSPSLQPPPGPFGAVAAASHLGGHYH
# Method in brief: as §1
# ETV5 = ETV5 (Homo sapiens, UniProt P41161 1-510); settings: protein: recombinant; tags: N-terminal GST; dsDNA, one strand shown
# Method in brief: as §1
# HSF1 = HSF1 (Homo sapiens, UniProt Q00613 1-529); settings: protein: recombinant; tags: N-terminal GST; chain copies: 3; dsDNA, one strand shown
# Method in brief: as §1
# SPIC = target: T8, SPIC (Homo sapiens, UniProt Q8N5J4 1-248); settings: protein: recombinant; tags: N-terminal GST; dsDNA, one strand shown
# T8 sequence: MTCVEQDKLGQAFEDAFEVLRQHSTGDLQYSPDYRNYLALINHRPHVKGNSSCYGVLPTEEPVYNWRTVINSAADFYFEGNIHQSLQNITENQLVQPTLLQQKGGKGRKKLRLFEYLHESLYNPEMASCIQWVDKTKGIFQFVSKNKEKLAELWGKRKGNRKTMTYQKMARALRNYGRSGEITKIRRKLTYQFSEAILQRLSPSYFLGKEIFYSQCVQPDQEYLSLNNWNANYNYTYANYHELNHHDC
# Method in brief: as §1
# ELF4 = ELF4 (Homo sapiens, UniProt Q99607 1-663); settings: protein: recombinant; tags: N-terminal GST; dsDNA, one strand shown
# Method in brief: as §1
# ELK4 = target: T9, ELK4 (Homo sapiens, UniProt P28324-2 1-405); settings: protein: recombinant; tags: N-terminal GST; dsDNA, one strand shown
# T9 sequence: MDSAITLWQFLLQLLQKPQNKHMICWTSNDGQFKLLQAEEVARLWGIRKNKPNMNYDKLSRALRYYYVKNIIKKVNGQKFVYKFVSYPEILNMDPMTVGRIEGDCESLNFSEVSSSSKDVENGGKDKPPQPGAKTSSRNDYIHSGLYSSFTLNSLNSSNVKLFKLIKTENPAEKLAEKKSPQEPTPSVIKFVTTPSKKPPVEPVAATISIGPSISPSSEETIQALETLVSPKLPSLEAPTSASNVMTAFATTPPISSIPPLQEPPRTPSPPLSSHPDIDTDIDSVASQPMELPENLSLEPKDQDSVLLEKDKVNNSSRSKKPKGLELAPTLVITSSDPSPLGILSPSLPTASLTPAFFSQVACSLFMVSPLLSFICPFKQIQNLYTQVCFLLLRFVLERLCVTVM
# Method in brief: as §1
# ETV2 = target: T10, ETV2 (Homo sapiens, UniProt O00321 1-342); settings: protein: recombinant; tags: N-terminal GST; dsDNA, one strand shown
# T10 sequence: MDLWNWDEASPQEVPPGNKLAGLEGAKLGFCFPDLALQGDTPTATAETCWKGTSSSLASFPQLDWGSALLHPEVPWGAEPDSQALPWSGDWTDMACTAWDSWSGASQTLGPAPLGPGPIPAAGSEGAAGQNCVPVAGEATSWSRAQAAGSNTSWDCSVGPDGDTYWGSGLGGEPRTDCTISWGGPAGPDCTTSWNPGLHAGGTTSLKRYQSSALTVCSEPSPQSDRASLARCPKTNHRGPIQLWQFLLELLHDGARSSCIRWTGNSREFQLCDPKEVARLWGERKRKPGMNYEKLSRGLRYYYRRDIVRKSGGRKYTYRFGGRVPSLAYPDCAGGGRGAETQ
# Method in brief: as §1
# ELF3 = target: T11, ELF3 (Homo sapiens, UniProt P78545 1-371); settings: protein: recombinant; tags: N-terminal GST; dsDNA, one strand shown
# T11 sequence: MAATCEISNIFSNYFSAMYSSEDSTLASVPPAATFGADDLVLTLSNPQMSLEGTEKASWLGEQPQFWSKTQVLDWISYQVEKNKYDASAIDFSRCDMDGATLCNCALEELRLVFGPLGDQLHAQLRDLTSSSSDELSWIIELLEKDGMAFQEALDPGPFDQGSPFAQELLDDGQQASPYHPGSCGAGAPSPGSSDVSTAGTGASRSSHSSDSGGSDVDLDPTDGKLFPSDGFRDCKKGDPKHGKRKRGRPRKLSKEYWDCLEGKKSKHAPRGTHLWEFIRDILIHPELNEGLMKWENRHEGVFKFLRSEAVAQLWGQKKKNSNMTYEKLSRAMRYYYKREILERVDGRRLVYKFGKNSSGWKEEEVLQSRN
# Method in brief: as §1
# CRX = CRX (Homo sapiens, UniProt O43186 1-299); settings: protein: recombinant; tags: N-terminal GST; dsDNA, one strand shown
# Method in brief: as §1
# ETV1 = ETV1 (Homo sapiens, UniProt P50549 1-477); settings: protein: recombinant; tags: N-terminal GST; dsDNA, one strand shown
# Method in brief: as §1
# Chain of ETV5 (P41161 whole entry): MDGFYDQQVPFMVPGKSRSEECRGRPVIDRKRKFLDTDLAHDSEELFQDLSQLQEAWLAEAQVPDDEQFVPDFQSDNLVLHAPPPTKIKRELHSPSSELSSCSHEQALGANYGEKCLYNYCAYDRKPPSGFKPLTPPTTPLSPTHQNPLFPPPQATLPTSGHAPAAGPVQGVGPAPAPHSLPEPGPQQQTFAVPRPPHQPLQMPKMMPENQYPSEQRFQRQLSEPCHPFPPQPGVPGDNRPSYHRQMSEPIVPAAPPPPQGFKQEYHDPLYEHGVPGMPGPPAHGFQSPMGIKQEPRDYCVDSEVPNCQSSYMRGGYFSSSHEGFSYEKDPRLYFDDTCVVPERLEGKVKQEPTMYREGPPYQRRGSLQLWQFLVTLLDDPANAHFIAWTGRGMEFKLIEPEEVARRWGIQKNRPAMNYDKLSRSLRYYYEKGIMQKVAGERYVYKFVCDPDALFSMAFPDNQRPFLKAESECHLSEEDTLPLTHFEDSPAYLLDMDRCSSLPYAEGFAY
# Chain of SPIB (Q01892 whole entry): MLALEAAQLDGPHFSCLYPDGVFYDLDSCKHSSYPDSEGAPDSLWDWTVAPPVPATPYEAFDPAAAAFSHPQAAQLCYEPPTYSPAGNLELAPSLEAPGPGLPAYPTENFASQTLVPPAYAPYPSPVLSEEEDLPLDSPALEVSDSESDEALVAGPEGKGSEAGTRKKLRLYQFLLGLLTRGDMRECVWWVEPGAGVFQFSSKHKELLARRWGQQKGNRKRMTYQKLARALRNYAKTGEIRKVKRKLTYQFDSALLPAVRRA
# Chain of ETV1 (P50549 whole entry): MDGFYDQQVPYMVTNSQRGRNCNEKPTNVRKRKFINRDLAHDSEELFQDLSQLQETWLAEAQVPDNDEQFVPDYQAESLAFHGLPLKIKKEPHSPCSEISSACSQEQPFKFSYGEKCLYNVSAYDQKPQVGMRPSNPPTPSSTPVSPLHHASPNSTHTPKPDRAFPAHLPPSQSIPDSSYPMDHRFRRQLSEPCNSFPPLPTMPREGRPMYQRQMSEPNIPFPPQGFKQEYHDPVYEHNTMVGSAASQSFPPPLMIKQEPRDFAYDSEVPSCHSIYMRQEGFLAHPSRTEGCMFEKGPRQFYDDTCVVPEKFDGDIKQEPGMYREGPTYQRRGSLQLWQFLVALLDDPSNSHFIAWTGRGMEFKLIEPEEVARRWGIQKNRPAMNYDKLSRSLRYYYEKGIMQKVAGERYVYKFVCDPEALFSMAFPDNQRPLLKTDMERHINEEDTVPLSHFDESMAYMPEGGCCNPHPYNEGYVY
# Chain of CRX (O43186 whole entry): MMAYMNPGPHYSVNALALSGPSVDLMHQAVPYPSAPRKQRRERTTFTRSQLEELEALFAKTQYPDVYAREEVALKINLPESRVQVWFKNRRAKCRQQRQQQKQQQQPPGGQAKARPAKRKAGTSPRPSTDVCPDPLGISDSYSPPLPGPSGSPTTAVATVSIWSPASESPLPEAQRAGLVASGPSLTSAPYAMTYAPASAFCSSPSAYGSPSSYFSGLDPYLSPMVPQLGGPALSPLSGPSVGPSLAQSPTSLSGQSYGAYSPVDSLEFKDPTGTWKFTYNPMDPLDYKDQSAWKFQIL
# Chain of HSF1 (Q00613 whole entry): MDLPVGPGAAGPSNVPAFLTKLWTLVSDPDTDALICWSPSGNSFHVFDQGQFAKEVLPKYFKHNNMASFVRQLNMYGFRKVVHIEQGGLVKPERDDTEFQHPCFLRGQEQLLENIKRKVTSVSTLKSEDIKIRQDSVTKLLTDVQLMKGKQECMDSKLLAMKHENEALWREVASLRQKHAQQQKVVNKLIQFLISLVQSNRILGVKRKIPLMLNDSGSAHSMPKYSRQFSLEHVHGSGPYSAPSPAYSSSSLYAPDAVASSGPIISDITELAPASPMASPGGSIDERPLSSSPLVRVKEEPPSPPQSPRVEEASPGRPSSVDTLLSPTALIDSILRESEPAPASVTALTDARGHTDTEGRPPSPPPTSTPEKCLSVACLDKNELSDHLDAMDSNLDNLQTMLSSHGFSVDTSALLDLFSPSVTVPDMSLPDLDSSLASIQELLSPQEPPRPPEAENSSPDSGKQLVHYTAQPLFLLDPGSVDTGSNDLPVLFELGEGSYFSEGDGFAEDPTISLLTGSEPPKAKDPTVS
# Chain of ELF4 (Q99607 whole entry): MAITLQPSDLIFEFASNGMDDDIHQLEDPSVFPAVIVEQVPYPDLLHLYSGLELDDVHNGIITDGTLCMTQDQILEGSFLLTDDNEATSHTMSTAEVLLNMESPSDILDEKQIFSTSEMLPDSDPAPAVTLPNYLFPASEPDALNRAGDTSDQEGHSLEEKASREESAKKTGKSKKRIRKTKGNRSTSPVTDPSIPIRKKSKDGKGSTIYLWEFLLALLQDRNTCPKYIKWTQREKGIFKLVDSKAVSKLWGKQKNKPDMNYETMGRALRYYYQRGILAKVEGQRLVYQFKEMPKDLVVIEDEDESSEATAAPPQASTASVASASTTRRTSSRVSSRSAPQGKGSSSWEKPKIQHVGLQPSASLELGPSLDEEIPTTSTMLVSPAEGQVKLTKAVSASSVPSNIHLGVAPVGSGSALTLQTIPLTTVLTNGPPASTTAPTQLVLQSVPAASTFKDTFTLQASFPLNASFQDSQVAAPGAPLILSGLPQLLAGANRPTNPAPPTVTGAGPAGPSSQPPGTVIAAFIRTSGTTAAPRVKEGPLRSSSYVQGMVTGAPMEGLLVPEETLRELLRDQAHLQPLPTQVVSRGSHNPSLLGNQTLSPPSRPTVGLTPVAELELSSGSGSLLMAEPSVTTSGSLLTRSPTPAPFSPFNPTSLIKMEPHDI
# Chain of ELF1 (P32519 whole entry): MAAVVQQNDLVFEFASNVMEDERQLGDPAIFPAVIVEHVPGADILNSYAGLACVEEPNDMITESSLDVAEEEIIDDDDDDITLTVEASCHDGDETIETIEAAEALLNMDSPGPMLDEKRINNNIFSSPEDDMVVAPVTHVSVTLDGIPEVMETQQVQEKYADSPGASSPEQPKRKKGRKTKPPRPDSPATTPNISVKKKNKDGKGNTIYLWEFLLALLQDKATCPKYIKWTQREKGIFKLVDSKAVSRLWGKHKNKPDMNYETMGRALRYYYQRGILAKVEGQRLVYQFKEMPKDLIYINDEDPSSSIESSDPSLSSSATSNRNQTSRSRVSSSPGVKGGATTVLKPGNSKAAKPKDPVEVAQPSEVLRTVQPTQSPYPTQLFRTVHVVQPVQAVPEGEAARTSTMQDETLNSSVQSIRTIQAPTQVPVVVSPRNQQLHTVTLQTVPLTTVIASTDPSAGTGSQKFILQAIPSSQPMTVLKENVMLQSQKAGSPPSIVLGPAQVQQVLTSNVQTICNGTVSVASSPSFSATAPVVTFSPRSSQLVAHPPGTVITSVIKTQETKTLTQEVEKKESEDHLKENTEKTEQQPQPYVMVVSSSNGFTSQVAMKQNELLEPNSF
sequence,measurement,setting,value
TCCATT,binding signal,FLI1,"1.34 fold enrichment (6-mer frequency, TF over GST control)"
same,binding signal,ELK1,"1.16 fold enrichment (6-mer frequency, TF over GST control)"
same,binding signal,GABPA,"1.3 fold enrichment (6-mer frequency, TF over GST control)"
same,binding signal,ERG,"1.31 fold enrichment (6-mer frequency, TF over GST control)"
same,binding signal,ELF1,"1.26 fold enrichment (6-mer frequency, TF over GST control)"
same,binding signal,EHF,"1.27 fold enrichment (6-mer frequency, TF over GST control)"
same,binding signal,SPI1,"1.33 fold enrichment (6-mer frequency, TF over GST control)"
same,binding signal,SPIB,"1.39 fold enrichment (6-mer frequency, TF over GST control)"
same,binding signal,ELK3,"1.26 fold enrichment (6-mer frequency, TF over GST control)"
same,binding signal,FEV,"1.31 fold enrichment (6-mer frequency, TF over GST control)"
same,binding signal,ETV5,"1.36 fold enrichment (6-mer frequency, TF over GST control)"
same,binding signal,HSF1,"1.4 fold enrichment (6-mer frequency, TF over GST control)"
same,binding signal,SPIC,"1.31 fold enrichment (6-mer frequency, TF over GST control)"
same,binding signal,ELF4,"1.29 fold enrichment (6-mer frequency, TF over GST control)"
same,binding signal,ELK4,"1.37 fold enrichment (6-mer frequency, TF over GST control)"
same,binding signal,ETV2,"1.19 fold enrichment (6-mer frequency, TF over GST control)"
same,binding signal,ELF3,"1.27 fold enrichment (6-mer frequency, TF over GST control)"
same,binding signal,CRX,"1.35 fold enrichment (6-mer frequency, TF over GST control)"
same,binding signal,ETV1,"1.26 fold enrichment (6-mer frequency, TF over GST control)"
